# Data published in ChEMBL document CHEMBL3988442, “University of Dundee, Small-Polar-MMV Screening Library” (2021).
# Target: AMP-activated protein kinase, AMPK (Homo sapiens) (UniProt P54646+O43741+P54619+Q9UGJ0+Q9Y478+Q13131+Q9UGI9)
# Experiment: AMP-dependent Kinase enzyme assay. An in vitro enzyme assay that detects ADP turnover that is directly proportional to AMPK activity. This uses naive AMPK that is activated during the assay with MK-8722
# Type: functional
# Parameters: scale not given: direction of the effect not stated beside the values
# Conditions: 30 µM
row,Structure (SMILES),Percent Effect [%]
1,CSCCN1CCC(NC(=O)c2cccc(C3CCCNC3)c2)CC1 (stereo not drawn),-2.91
2,CN(C)C(=O)CN1CCCC(c2nccnc2-c2cccc(Cl)c2)C1 (stereo not drawn),19.9
3,CC(=O)N1CC(C(=O)NC(C)c2cnn(C)c2C)C1 (stereo not drawn),8.59
4,CNC(=O)c1cccnc1NCc1ccc(-n2cccn2)cc1,-0.487
5,Cc1cnn(CCCNC(=O)NC(C)C(=O)Nc2ccccc2)c1 (stereo not drawn),4.78
6,CCN(CC(=O)NC)C(=O)c1sc(Cc2ccccc2)nc1C,-3.98
7,O=C1CN(C(=O)CC2C(=O)NCCN2CC2CCCCC2)CCN1 (stereo not drawn),-5.33
8,CCc1nn(C)c(Cl)c1CN(CCOC)Cc1cnn(C)c1,5.81
9,CCC(=O)N1CCC(c2ncc(C(=O)Nc3ccccc3)c(C)n2)C1 (stereo not drawn),8.33
10,CCn1c(C2CCN(C(=O)c3ccc4sc(C)nc4c3)CC2)n[nH]c1=O,-0.0637
11,O=C(c1ccc2[nH]cnc2c1)N1CCC(COc2ccccn2)CC1,-1.03
12,CCC(CC)C(=O)N1CCC2(CC1)c1ccccc1[C@@H](OC)[C@@H]2O,14
13,CCC[C@@H]1CN(Cc2cc(C#N)n(C)c2C)C[C@H]1NS(C)(=O)=O,-87.1
14,O=C(Nc1ccc(-n2ccc(C(=O)O)n2)cc1)c1ccccc1,4.07
15,O=C(NCc1nnc2n1CCC2)c1ccc(C2CCCO2)s1 (stereo not drawn),1.37
16,Fc1cccc(CN2CCC[C@H](Cn3nnc(-c4ccccn4)n3)C2)c1,9.12
17,COCCC(=O)NCc1ccc(-c2ncncc2C(=O)N(C)C)cc1,-7.24
18,CCOc1ccc(Cl)cc1CCNC(=O)Cn1nc(C)ccc1=O,5.21
